Laboratory results taken from PubChem BioAssay (NCI).
Compounds without any hit were thinned out: in the full panel of roughly 79,000, 15% have a hit. Unmarked numbers belong to inactive results. Calls of active or inactive are those of the source. Cut-off read from the data, not from the text of the source: active = growth inhibition above about 70%; inactive = the rest.

How the values were obtained:
[1] = NCI Yeast Anticancer Drug Screen. Data for the rad50 strain (AID 155);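 note: 0% = growth of vehicle-only cultures of the same strain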; conditions: S. cerevisiae rad50 strain growth inhibition, stronger effect = higher value
Procedure, shortened: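 Inhibition values express reduced yeast growth in compound-treated cultures relative to vehicle-treated controls.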

[2] = NCI Yeast Anticancer Drug Screen. Data for the mec2-1 strain (AID 157); conditions: S. cerevisiae mec2-1 strain, stronger effect = higher value
Procedure, shortened: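 Strain: mec2-1 (DNA repair/cell cycle alteration). Compound exposure, then growth measured; inhibition expressed relative to vehicle.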

[3] = NCI Yeast Anticancer Drug Screen. Data for the sgs1 mgt1 strain (AID 161);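 note: 0% = growth of cultures given vehicle only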; conditions: S. cerevisiae sgs1 mgt1 strain, stronger effect = higher value
Procedure, shortened: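 Test agents were incubated with a DNA-repair-mutant yeast strain. Growth was then read and compared against vehicle-treated controls.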

[4] = NCI Yeast Anticancer Drug Screen. Data for the cln2 rad14 strain (AID 165);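 note: 0% = growth equal to vehicle treated cultures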; conditions: S. cerevisiae cln2 rad14 strain, stronger effect = higher value
Procedure, shortened: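 Compounds are applied to the cln2 rad14 yeast strain, and growth is then compared with that of vehicle-treated cultures to give inhibition.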

[5] = NCI Yeast Anticancer Drug Screen. Data for the bub3 strain (AID 167); conditions: S. cerevisiae bub3 mutant strain, stronger effect = higher value
Procedure, shortened: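 Steps: expose the mutant yeast strain to compound; grow alongside vehicle-treated cultures; measure growth; express inhibition against the vehicle cultures.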

[6] = NCI Yeast Anticancer Drug Screen. Data for the mlh1 rad18 strain (AID 175); conditions: S. cerevisiae mlh1 rad18 strain growth inhibition, stronger effect = higher value
Procedure, shortened: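 Read-out is yeast growth inhibition, calculated against vehicle-only controls. The compound was applied to a strain engineered with DNA damage repair alterations.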

[7] = at 5.0 µM (retest, dose inferred, filed as 0.5)
[8] = at 50.0 µM (retest, dose inferred, filed as 5.0)

Row | SMILES | growth inhibition [1, 7] | growth inhibition [1, 8] | growth inhibition ([1]; at 50.0 µM) | growth inhibition [2, 7] | growth inhibition [2, 8] | growth inhibition ([2]; at 50.0 µM) | growth inhibition [3, 7] | growth inhibition [3, 8] | growth inhibition ([3]; at 50.0 µM) | growth inhibition [4, 7] | growth inhibition [4, 8] | growth inhibition ([4]; at 50.0 µM) | growth inhibition [5, 7] | growth inhibition [5, 8] | growth inhibition ([5]; at 50.0 µM) | growth inhibition [6, 7] | growth inhibition [6, 8] | growth inhibition ([6]; at 50.0 µM)
1 | Cc1cc(O)cc2c1c(=O)c1ccccc1n2C | 15% | 29% | 39% | 15% | 24% | 24.5% | 20% | 17% | 11.4% | 15% | 25% | 1.8% | 18% | 25% | 2.4% | 23% | 34% | 11.6%
2 | O=C(O)CCCCCCCCC(=O)O.[Ag] | 99% (active) | 99% (active) | 90.2% (active) | 99% (active) | 99% (active) | 93% (active) | 100% (active) | 99% (active) | 93.8% (active) | 70% (active) | 99% (active) | 92.2% (active) | 99% (active) | 99% (active) | 92.5% (active) | 99% (active) | 99% (active) | 91.5% (active)
3 | CC1CCCN(c2cc(N(C)C)c([N+](=O)[O-])cc2F)C1 (stereo not given) | 34% | 47% | 32.2% | 35% | 49% | 11.7% | 37% | 59% | 38.2% | 34% | 46% | 51.5% | 41% | 86% (active) | 71.8% (active) | 45% | 67% | 37.5%
4 | Oc1ccc(Br)cc1-c1nc2cc(Cl)c(Cl)cc2nc1-c1cc(Br)ccc1O | 48% | 80% (active) | 81.2% (active) | 46% | 85% (active) | 86.3% (active) | 44% | 88% (active) | 88.6% (active) | 47% | 91% (active) | 86.1% (active) | 45% | 86% (active) | 81.7% (active) | 48% | 90% (active) | 80.7% (active)
5 | CCC(C)SC1SCC2C(=O)N(C)C3(CC3C)C(=O)OCC(NC(=O)c3nc4ccccc4cc3O)C(=O)NC(C)C(=O)N(C)C1C(=O)N(C)C1(CC1C)C(=O)OCC(NC(=O)c1nc3ccccc3cc1O)C(=O)NC(C)C(=O)N2C (stereo not given) | 98% (active) | 89% (active) | 89.7% (active) | 99% (active) | 92% (active) | 91.9% (active) | 80% (active) | 93% (active) | 92.4% (active) | 79% (active) | 94% (active) | 88.7% (active) | 75% (active) | 93% (active) | 91.2% (active) | 94% (active) | 84% (active) | 89.8% (active)
6 | O=C(Nc1ccc(Cl)cc1)Nc1nnc2nc(C(C(=O)c3ccc(F)cc3)c3nc4nnc(NC(=O)Nc5ccc(Cl)cc5)n4[nH]c3=O)c(=O)[nH]n12 | -11% | 32% | 99.5% (active) | -19% | 56% | 99.5% (active) | 4% | 33% | 99.5% (active) | -38% | 36% | 99.2% (active) | -26% | 48% | 99% (active) | -10% | 64% | 99.5% (active)
7 | c1ccc2cc3c(ccc4cccc[n+]43)cc2c1 | 17% | 28% | 34.3% | 20% | 52% | 18% | 23% | 53% | 35.6% | 30% | 29% | 71.5% (active) | -4% | 8% | 27.7% | 10% | 45% | 29.9%
8 | O=Cc1cc(-c2ccccc2)n(-c2ccccc2)c1-c1ccccc1 | 18% | 18% | 64.3% | 2% | -3% | 22.2% | -6% | 16% | 63% | -6% | 27% | 0% | 0% | 9% | 35.9% | -1% | 16% | 47.3%
9 | N=c1scc(-c2ccccc2)n1/N=C/c1cccnc1 | 1% | 95% (active) | 96.6% (active) | 3% | 96% (active) | 86.3% (active) | 7% | 98% (active) | 96.5% (active) | 11% | 95% (active) | 96.2% (active) | 5% | 96% (active) | 50.6% | -14% | 96% (active) | 95.8% (active)
10 | CCC(c1ccc(Cl)cc1)C(C#N)c1ccccc1 (stereo not given) | 6% | 40% | 76.7% (active) | 7% | 34% | 49.2% | 3% | 53% | 69.4% | 2% | 3% | -0.6% | 1% | 3% | 40.4% | 7% | 30% | 59%
